High-throughput results: PubChem, National Center for Advancing Translational Sciences (NCATS)
KB-V1 MDR tox: qHTS assay for MDR1-selective chemotherapeutics: Primary screen using the drug-selected MDR subline cells KB-V1; KB-V1 MDR cells viability, CellTiter-Glo, 72 h; Potency, µM (series often up to 46.1 µM), most hits filed as cytotoxic; hit rate 3.4% among 400,000; AID 1347076, 2019; note: nearly all actives have a fitted effect of over 60% in size
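Luminescent ATP read-out (CellTiter-Glo, 10 min) measures survival of drug-selected KB-V1 MDR cells after 72 h, 37 degrees C compound exposure. Medium: phenol-red-free DMEM, 10% FBS. Values from fitted concentration-response curves.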
MCF10A rereplic: A quantitative high throughput screen for small molecules that induce DNA re-replication in MCF 10a normal breast cells | MCF 10A DNA re-replication, Hoechst nuclear intensity, 48 h | Potency, µM (doses to about 46.1 µM), usual class: activators | hit rate 2.9% among 350,000 | AID 624296, 2012; note: nearly all actives have a fitted effect of over 50% in size
HT1080 IDH1KD tx: qHTS for induction of synthetic lethality in tumor cells producing 2HG: qHTS for the HT-1080-IDH1KD cell line; HT-1080 IDH1 knockdown viability, ATP luminescence, 48 h; Potency, µM (series often up to 46.1 µM), actives largely listed as cytotoxic; hit rate 2% among 360,000; AID 686971, 2013
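Assay cells: HT-1080 with IDH1 knockdown, 750 per well, RPMI/5% FBS. Exposure: 48 h at 37 °C following 2 h pre-incubation. Read: CellTiter-Glo luminescence; fitted concentration-response, curve class assigned.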
SW480 rerep: A quantitative high throughput screen for small molecules that induce DNA re-replication in SW480 colon adenocarcinoma cells; SW480 DNA re-replication, Hoechst DNA content imaging, 48 h; Potency, µM (highest dose often 46.1 µM), usual class: activators; hit rate 1.8% among 340,000; AID 624297, 2012; note: nearly all actives have a fitted effect of over 55% in size
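Image-based DNA-content assay: after two days of treatment, nuclei were labelled with the DNA dye Hoechst and imaged, and hits were compounds raising the count of nuclei showing high fluorescence intensity.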
HT1080NT lethal: qHTS for induction of synthetic lethality in tumor cells producing 2HG: qHTS for the HT-1080-NT fibrosarcoma cell line. HT-1080-NT fibrosarcoma viability, CellTiter-Glo ATP luminescence, 48 h. Potency, µM (series often up to 46.1 µM), actives largely listed as cytotoxic. hit rate 1.6% among 360,000;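 note: NT is the 2HG producing partner of a matched IDH1 knockdown line; nearly all actives have a fitted effect of over 55% in size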
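A 48-hour cytotoxicity screen used HT-1080-NT cells plated 2 hours before compound delivery. ATP-based CellTiter-Glo luminescence measured viability, normalized to DMSO and no-cell controls.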
KB-3-1 tox: qHTS assay for MDR1-selective chemotherapeutics: Primary screen using the parental adenocarcinoma cell KB-3-1; KB-3-1 viability, CellTiter-Glo ATP luminescence, 72 h; Potency, µM (series often up to 46.1 µM), usual class: cytotoxic; hit rate 1.4% among 400,000; AID 1347075, 2019; note: nearly all actives have a fitted effect of over 60% in size
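Parental KB-3-1 adenocarcinoma cells in phenol-red-free DMEM with 10% FBS were pin-treated with compounds at several concentrations, incubated 72 h at 37 °C, and viability read by CellTiter-Glo luminescence; concentration-effect curves were fitted after normalization.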
Of the large screens only hits and unclear results are named; the others gave an inactive call; ! = not confirmed by another sample. Hits are enriched below; roughly 7.9% of the tested compounds scored in any of these assays. Calls come from the whole dose curve; as a rule, active = well fitted curve in the direction sought with a large enough effect; inconclusive = small, poorly fitted or top-dose-only effect, or another doubt; inactive = no such curve, though single readings can be large; an effect the other way counts as inactive or inconclusive.

C=CCn1c(O)c(C(C)=NCc2cccnc2)c(=O)[nH]c1=O	none
CC/C=C/CC(=O)N[C@@H](c1ccccc1)[C@@H](O)C(=O)O[C@H]1C[C@@]2(O)[C@@H](OC(=O)c3ccccc3)C3[C@](C)(C(=O)[C@H](OC(C)=O)C(=C1C)C2(C)C)[C@@H](O)C[C@H]1OC[C@@]31OC(C)=O (stereo partly specified)	KB-V1 MDR tox inconclusive, MCF10A rereplic inconclusive, HT1080 IDH1KD tx 0.0052µM, SW480 rerep inconclusive, HT1080NT lethal 0.0411µM, KB-3-1 tox 0.581µM
COc1ccc(OC)c(-n2c(O)c(C=Nc3c(C)n(C)n(-c4ccccc4)c3=O)c(=O)[nH]c2=O)c1	MCF10A rereplic inconclusive, SW480 rerep inconclusive
N#CSCC(=O)N1c2ccccc2CCc2ccccc21	KB-V1 MDR tox 23.1µM, MCF10A rereplic inconclusive, HT1080 IDH1KD tx 23.1µM, SW480 rerep inconclusive, HT1080NT lethal inconclusive, KB-3-1 tox inconclusive
O=c1[nH]c(=O)n(Cc2ccccc2)c(O)c1C=NCCN1CCNCC1	MCF10A rereplic 2.9µM, SW480 rerep 6.5µM
CCN(CC)C(=O)c1ccc2c(c1)C1C(Cl)C(Sc3ccccc3[N+](=O)[O-])CC1C(C(=O)O)N2 (stereo unspecified)	KB-3-1 tox 2.59µM
O=c1[nH]c(=O)n(Cc2ccc(F)cc2)c(O)c1C=NCCCO	none
CC(C)N(CCC(=O)c1ccc2ccccc2c1)Cc1ccccc1	HT1080 IDH1KD tx 15µM, SW480 rerep inconclusive, HT1080NT lethal 4.1µM, KB-3-1 tox inconclusive
C[C@H]1C=CC(=O)O[C@H]1c1ccccc1	KB-V1 MDR tox inconclusive, MCF10A rereplic inconclusive, KB-3-1 tox 20.6µM
O=C(Oc1ccc(Br)cc1)C1CC(=O)N(c2ccc(F)cc2)C1 (stereo unspecified)	MCF10A rereplic inconclusive
CC1=CC(=C2C(=O)NC(=S)NC2=O)C=C(C(F)(F)F)N1Cc1ccccc1	KB-V1 MDR tox 12µM, MCF10A rereplic 3.3µM, HT1080 IDH1KD tx 1.6µM, SW480 rerep 3.7µM, HT1080NT lethal 1.8µM, KB-3-1 tox 2.6µM
Cc1cc(NC(=O)COC(=O)c2c(C)nn(Cc3ccccc3Cl)c2C)no1	MCF10A rereplic inconclusive, SW480 rerep inconclusive
Cn1cc([N+](=O)[O-])c(C(=O)Nc2ccc3c(C(F)(F)F)cc(=O)oc3c2)n1	MCF10A rereplic inconclusive, HT1080 IDH1KD tx inconclusive, SW480 rerep 12µM, HT1080NT lethal inconclusive, KB-3-1 tox inconclusive
CCc1ccc(OCC(=O)N2CCN(CCc3ccncc3)CC2)cc1	none (no result: MCF10A rereplic, HT1080 IDH1KD tx, SW480 rerep, HT1080NT lethal)
O=c1[nH]c2ccccc2n1C1CCN(C(c2ccccc2)c2nnnn2-c2ccc3c(c2)OCCO3)CC1 (stereo unspecified)	KB-V1 MDR tox 16µM, HT1080 IDH1KD tx inconclusive, HT1080NT lethal inconclusive, KB-3-1 tox inconclusive (no result: MCF10A rereplic, SW480 rerep)
CCCCCn1c(=O)c(C(=O)NCc2ccncc2)c(O)c2ccccc21	KB-V1 MDR tox 2.59µM, MCF10A rereplic inconclusive, SW480 rerep inconclusive, KB-3-1 tox 5.8µM
CCCCn1c(NC(=O)c2ccc(Br)o2)c(C(=O)OCC)c2nc3ccccc3nc21	MCF10A rereplic 18.4µM!, SW480 rerep 16.4µM!, HT1080NT lethal inconclusive
CCCC(C)C1(CC)C(=O)NC(=S)NC1=O (stereo unspecified)	none (no result: KB-V1 MDR tox, HT1080 IDH1KD tx, HT1080NT lethal, KB-3-1 tox)
O=c1c(C=NCc2cccs2)c(O)n(C2CCCCC2)c(=O)n1C1CCCCC1	none
CSc1cc(-c2ccccc2)n(Cc2c(Cl)cccc2Cl)c(=O)c1C#N	KB-V1 MDR tox inconclusive, MCF10A rereplic inconclusive, KB-3-1 tox 3.26µM
C=CCn1c(O)c(C=NCCN2CCNCC2)c(=O)[nH]c1=O	none
COc1ccc(OC(=O)Nc2ccccc2)cc1	HT1080NT lethal inconclusive
COc1ccc2c(c1OC)C(=O)OC2C1c2cc3c(cc2CCN1C)OCO3 (stereo unspecified)	KB-V1 MDR tox inconclusive, MCF10A rereplic inconclusive
